# Source: PubChem BioAssay AID1030 (National Center for Advancing Translational Sciences (NCATS), 2008)
# The whole screen tested about 220,000 compounds, of which about 16,000 (7.3%) were called active. Another 25% or so got no clear call; they are omitted. Shown is part of a subset that was picked to be rich in actives. Unmarked numbers belong to inactive results. Calls follow the shape of the dose curve; as a rule, active = well fitted inhibition curve with a large enough effect (not every such curve was filed as active); inconclusive = small, poorly fitted or top-dose-only effect, or another doubt; inactive = no such curve, though single readings can be large or run the other way.
# Target: Aldehyde dehydrogenase 1A1 (Homo sapiens) (UniProt P00352)
# Sequence (P00352 whole entry, looked up): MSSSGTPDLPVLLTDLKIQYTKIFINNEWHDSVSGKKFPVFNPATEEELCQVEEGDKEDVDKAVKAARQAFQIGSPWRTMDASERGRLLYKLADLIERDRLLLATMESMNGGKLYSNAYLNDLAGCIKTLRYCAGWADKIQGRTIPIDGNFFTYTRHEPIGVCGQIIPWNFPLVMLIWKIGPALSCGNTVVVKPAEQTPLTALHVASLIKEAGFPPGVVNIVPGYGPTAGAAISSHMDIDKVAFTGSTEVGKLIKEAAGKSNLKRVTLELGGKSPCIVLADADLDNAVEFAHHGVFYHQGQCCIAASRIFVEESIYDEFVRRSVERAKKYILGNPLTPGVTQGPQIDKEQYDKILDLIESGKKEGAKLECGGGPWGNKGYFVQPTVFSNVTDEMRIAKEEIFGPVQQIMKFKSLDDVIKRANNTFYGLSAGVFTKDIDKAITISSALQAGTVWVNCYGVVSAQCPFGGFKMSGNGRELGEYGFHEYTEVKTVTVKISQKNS
# Assay: qHTS Assay for Inhibitors of Aldehyde Dehydrogenase 1 (ALDH1A1);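 as to activity, negative = inhibition: plate controls were no enzyme wells and a reference inhibitor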
# Settings: Purified ALDH1A1, NADH fluorescence, propionaldehyde substrate; series mostly up to 75.3 µM; activity, negative = inhibition: at the top concentration
# Potency is read from the fitted curve at half-maximal effect.
Structure (SMILES),"activity, negative = inhibition",Potency
O=C(COC(=O)c1ccccc1F)Nc1cc(S(=O)(=O)N2CCOCC2)ccc1N1CCCC1,-11.1%,–
CCN(C(=O)c1ccc(Br)cc1)c1ccccc1,-4.18%,–
O=C1CN(C(=O)CN2C(=O)NC3(CCCCC3)C2=O)c2ccccc2N1,–,15.8 µM (active)
COc1ccc(-n2c(C)cc(C(=O)CN3C(=O)NC4(CCc5ccccc54)C3=O)c2C)cc1 (stereo not drawn),-6.6%,–
CCOC(=O)CNC(=O)CSc1nnnn1-c1cc(C)ccc1C,–,7.08 µM (active)
Clc1ccc(N/N=C/c2cccs2)nn1,-10.1%,–
O=C1C(Cl)=C(N2CCOCC2)C(=O)N1c1ccccc1,-8.32%,–
Cc1cc(C)c2nc(-c3cccnc3)cc(C(=O)Nc3ccc(S(=O)(=O)Nc4onc(C)c4C)cc3)c2c1,23.6%,–
c1ccc(CSc2nnc(-c3ccco3)c(-c3ccco3)n2)cc1,–,2.82 µM (active)
CCOC(=O)c1c(-c2ccc(C)cc2C)csc1NC(=O)CSc1nnnn1C,-14.7%,–
Clc1ccccc1CSc1nnc(-c2ccco2)c(-c2ccco2)n1,–,10 µM (active)
Cc1cc(/C=C2/SC(=O)N(CC(=O)N3CCCC3)C2=O)ccc1N1CCOCC1,5.53%,–
COc1ccc(C(=O)NC(=S)NNC(=O)CCc2ccccc2)cc1,–,25.1 µM (active)
Cc1cc(C)n(-c2nc(C(F)(F)F)nc3ccccc23)n1,4.02%,–
CC(C)n1c(CN2CCN(Cc3ccccc3)CC2)nc2ccccc21,-3.01%,–
CCOCC(=O)Nc1cc(OC)c(Cl)cc1OC,-7.89%,–
C/C(=N/NC(=O)C1COc2ccccc2O1)c1ccco1 (stereo not drawn),6.2%,–
CCC(C)NC(=O)CCCc1ccccc1 (stereo not drawn),6.92%,–
COc1cccc(NC(=O)C(Sc2nnnn2C)c2ccccc2)c1 (stereo not drawn),5.1%,–
CN(Cc1ccccc1)C(=O)CCc1ccccc1,0.149%,–
Cc1ccc(C)c(OCC(=O)N2CCN(C(=O)c3ccco3)CC2)c1,-5.28%,–
Cc1cccc(N2CCN(c3ccc(NC(=O)/C=C\C(=O)O)cc3)CC2)c1,–,25.1 µM (active)

Structure (SMILES),"activity, negative = inhibition",Potency
O=C(NCc1ccccc1)C1=C[C@@H](C2CCCCC2)C[C@@H](OCc2ccc(CO)cc2)O1,–,12.6 µM (active)
CC(N)(C(=O)O)c1ccc(-c2nn[nH]n2)cc1 (stereo not drawn),-9.71%,–
CC(C)(C)NC(=O)NCc1ccco1,8.98%,–
COc1ccccc1CNC(=O)C1Cc2ccccc2C(=O)O1 (stereo not drawn),-2.15%,–
Cc1onc(C(=O)NN)c1-c1csc(COc2ccccc2)n1,-6.06%,–
C/C(=N/Nc1ccc(Cl)cc1)c1cnnc(-c2ccccc2)n1,-2.44%,–
COc1ccc(NC(=O)CSc2ncnc3[nH]ncc23)cc1,–,11.2 µM (active)
C#CCN1C(=O)C(O)(CC(=O)c2cc(OC)ccc2OC)c2ccccc21 (stereo not drawn),–,3.55 µM (active)
Cc1cccc(N2CC(C)Cn3c2nc2c3c(=O)n(CC(=O)OCc3ccccc3)c(=O)n2C)c1 (stereo not drawn),-4.85%,–
COc1cc(/C=N/O)ccc1OCc1ccc([N+](=O)[O-])cc1,1.92%,–
Cc1ccc(C)c(NC(=O)CCC(=O)NNC(=O)c2cccs2)c1,1.54%,–
O=C1N=C(N2CCCC2)S/C1=C\c1cccc(Br)c1,–,25.1 µM (active)
COc1ccc(/C=C(/NC(=O)c2ccc(C)cc2)c2nc3ccccc3[nH]2)cc1OC,0.538%,–
[O-][n+]1c2c(nn1-c1ccc(Cl)c(Cl)c1)-c1nonc1CC2,12.6%,–
COc1ccc(NC(=S)NCCN2CCC(C)CC2)cc1,0.486%,–
Cc1onc(-c2c(Cl)cccc2Cl)c1C(=O)NNC(=O)c1c(-c2c(Cl)cccc2Cl)noc1C,9.07%,–
COc1ccc(S(=O)(=O)N2CCOCC2)cc1NC(=O)CSc1ncnc2ccccc12,1.11%,–
O=C(O)CCSc1nnc(-c2ccccc2)n1-c1ccccc1,13.6%,–
CC(C)(C)C(=O)CSc1nc2ccccc2o1,-5.51%,–
O=C1OCC2=C1C(c1ccccc1)CC(=O)N2c1cccc(F)c1 (stereo not drawn),2.06%,–
O=C(CSc1ccc([N+](=O)[O-])cn1)Nc1ccc(N2CCOCC2)cc1,-1.5%,–
COc1cccc(C(O)Cc2nc3ccccc3n2C)c1OC (stereo not drawn),3.05%,–

Structure (SMILES),"activity, negative = inhibition",Potency
CCOc1ccc(NC(=O)c2cc(C)nc3ccccc23)cc1,0.296%,–
COc1cc(NC(=O)CN(C)S(=O)(=O)c2ccc3nc(C)sc3c2)cc(OC)c1,-1.71%,–
S=C(NN=C1CCN(Cc2ccccc2)CC1)NC1CCCCC1,-10.8%,–
Cc1cc(C)n(CCNCc2c(C(=O)N3C[C@@H](C)O[C@@H](C)C3)nc3ccc(Cl)cn23)n1,3.87%,–
O=C(Nc1ccn(Cc2ccccc2)n1)c1n[nH]c([N+](=O)[O-])c1Cl,-1.46%,–
CCCC1(C(=O)OC)NC(c2ccco2)C2C(=O)N(C)C(=O)C21 (stereo not drawn),-4.96%,–
Cn1c(=O)c2c(nc(NCCc3ccccc3)n2Cc2ccccc2)n(C)c1=O,4.03%,–
CC1(C)NC(=O)N(CCOc2cccc(Oc3ccccc3)c2)C1=O,-11.9%,–
COc1cccc(N(Cc2nnc3n2CCCCC3)C(=O)Nc2ccccc2F)c1,0.321%,–
CC1(C)CC(=O)C(C=NCc2cccnc2)=C(O)C1,-3.28%,–
Cc1onc(-c2ccccc2)c1C(=O)N=C(N)c1ccc(Cl)cc1,-1.45%,–
CC(C)=CCN1CCC2(CCc3ccccc32)CC1,-2.6%,–
Nc1ccc(C(=O)OCC(=O)NC2CCS(=O)(=O)C2)cc1[N+](=O)[O-] (stereo not drawn),-0.662%,–
COCC(=O)Nc1ccc(Br)cc1,5.23%,–
O=C(CCc1ccccc1)NCc1cccnc1,3.47%,–
COC(=O)c1nc(NC(=O)c2ccc(F)cc2)n[nH]1,7.95%,–
S=c1[nH]nc(COc2ccccc2)n1-c1ccccc1,11.3%,–
COc1ccc(N2CCN(C(=O)C3CCN(S(=O)(=O)c4ccc(C)cc4)CC3)CC2)cc1,-7.46%,–
O=C(NNC(=S)Nc1ccc(Br)cc1Cl)c1ccco1,–,12.6 µM (active)
Cc1nn(Cc2ccc(F)cc2)c(C)c1NC(=O)c1cccnc1Cl,10.5%,–
C/C(=N\OC(=O)c1ccccc1)c1c(C)nc2cc(C)ccn12,2.96%,–
O=C(/C=C/c1ccc(Cl)cc1Cl)c1cccnc1,–,10 µM (active)

Structure (SMILES),"activity, negative = inhibition",Potency
CCOc1ccc(-n2cnnn2)cc1S(=O)(=O)N1CCC(C)CC1C (stereo not drawn),-10.4%,–
Cn1c(Cc2cccc3ccccc23)nnc1SCC(=O)N1CCN(c2cccc(Cl)c2)CC1,-8.34%,–
Cc1cc(C(=O)COC(=O)C2CC2)c(C)n1-c1ccc(F)cc1,-3.14%,–
CCc1ccc(Oc2nc([N+](=O)[O-])nn2C)cc1,-1.45%,–
C/C(=N/NC(=O)CCc1ccccc1)c1ccco1,-1.48%,–
CCOC(=O)/C(C#N)=C/c1cn(CCC(=O)O)nc1-c1ccc(Br)cc1,-2.01%,–
CN(C)/C=C/C(=O)c1cnc2sccn2c1=O,6.38%,–
Cc1ccc(CN2CCN(Cc3cccc(C)n3)CC2CCO)cc1 (stereo not drawn),-7.49%,–
CCOC(=O)CSc1nc(C)cc2c1C(=O)OC2,-2.92%,–
O=C(O)CCCCOn1ccnc1,-0.454%,–
CCn1c(-c2ccncc2)n[nH]c1=S,1.16%,–
CNS(=O)(=O)c1ccc(N2CCCC2=O)c([N+](=O)[O-])c1,7.94%,–
COc1ccc(C(F)(F)F)cc1N/C=C\c1nnnn1-c1ccc(C)cc1,–,25.1 µM (active)
CC(=O)NC1C(Oc2ccc(C=O)cc2)OC(COC(C)=O)C(OC(C)=O)C1OC(C)=O (stereo not drawn),–,3.55 µM (active)
Fc1ccccc1Cn1cnc(NC(=S)NCCc2ccccc2)n1,0.197%,–
CC(=O)[C@H](C(c1ccccc1)N1CCOCC1)N1CCOCC1 (stereo partly drawn),-3.8% [at 13.5 µM],–
FC(F)(F)c1ccnc(Oc2ccc(C3=NCCS3)cc2)c1,-6.21%,–
O=C(Nc1n[nH]c(C(F)(F)F)n1)c1cccs1,7.54%,–
C=C(C)Cn1c(SCC(=O)NCc2ccco2)nc2sc3c(c2c1=O)CCC3,–,11.2 µM (active)
CCOC(=O)c1ccc(NC(=O)CSc2nnc(COc3ccccc3OC)n2C)cc1,-5.96%,–
CC(/C=N/NC(=O)c1ccncc1)=C\c1ccco1,-12.5%,–
COc1ccc(C2c3[nH]c4ccccc4c3CCN2CCCn2cccn2)cc1C (stereo not drawn),-9.04%,–

Structure (SMILES),"activity, negative = inhibition",Potency
O=C(COC(=O)c1ccccc1C(=O)N1CCN(c2ccccc2)CC1)NCc1ccccc1,11.5%,–
Nc1ncnc(Nc2cccc(Cl)c2Cl)n1,-11.2%,–
CCc1nnc(NC(=O)CCN(c2ccc(C)cc2)S(=O)(=O)c2ccccc2)s1,-0.208%,–
Cc1ccc(N2C(=O)C(NC(=O)c3c(F)cccc3F)(C(F)(F)F)C3=C2CC(C)(C)CC3=O)cc1 (stereo not drawn),-7.84%,–
Oc1ccc(-c2onc3ccc(Cl)cc23)cc1,–,11.2 µM (active)
CCCOc1ccc(N2C(=O)CC(N(CCc3ccc(S(N)(=O)=O)cc3)C(C)=O)C2=O)cc1 (stereo not drawn),-10.9%,–
CC1CCCCC1NC(=O)CO/N=C/c1ccc(OC(F)F)cc1 (stereo not drawn),1.1%,–
FC(F)(F)c1cccc(Cc2noc(CN3CCC(N4CCCCC4)CC3)n2)c1,8.7%,–
Cc1ccc(C(=O)CSc2nc3ccccc3c(=O)n2N)o1,–,28.2 µM (active)
O=C(C1CCCO1)N(c1ccc(F)cc1)C1C=CS(=O)(=O)C1 (stereo not drawn),15.7%,–
OCCNCc1cccc(OCc2ccccc2Cl)c1,6.58%,–
O=C1C(=O)N(CCN2CCOCC2)C(c2ccccn2)/C1=C(/O)c1ccc(Cl)cc1 (stereo not drawn),–,12.6 µM (active)
N#Cc1ccc(CSc2nnc3ccccn23)cc1,11.3%,–
Cc1ccccc1OCc1nnc(SCC(=O)N2c3ccccc3Sc3ccc(Cl)cc32)o1,–,10 µM (active)
CCOC(=O)CCCN1CC(O)=C(c2nc3ccccc3s2)C1=N,-13.7%,–
CCOC(=O)c1c(NC(=O)CSc2nnc(Cc3csc(N)n3)n2C)sc(C)c1C,–,7.94 µM (active)
O=C(O)CCN(Cc1ccccc1)S(=O)(=O)c1c(Cl)cccc1Cl,-4.7%,–
C/C(=N\N1CCN(Cc2ccc(C)cc2)CC1)c1ccco1,2.4%,–
CC1=C(C(N)=O)C(c2ccc3c(c2)OCO3)n2nc(-c3cccc(C)c3)nc2N1 (stereo not drawn),–,3.55 µM (active)
NCCC(=O)c1ccccc1N,-18%,–
